This note sets out measurements from PubChem BioAssay (Tox21).

Test [1] in a line: qHTS assay for small molecule agonists of the p53 signaling pathway (AID 651631; calls by dose curve; further: nearly all actives have a fitted effect of over 15% in size; further: potency means the concentration at half of the fitted maximal effect). A digest of the protocol: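 We treat p53RE-bla HCT-116 cells with compounds for 16 h at 37 °C, add LiveBLAzer B/G FRET substrate for 2 h at room temperature, and measure fluorescence intensity.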
Test [2] in a line: qHTS assay for small molecules that induce genotoxicity in human embryonic kidney cells expressing luciferase-tagged ATAD5 (AID 651632). Further: nearly all actives have a fitted effect of over 15% in size. The method in brief: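 DMSO vehicle served as the control. HEK293T reporter cells, 16 hr at 37C, then 30 min Amplite at room temperature; ATAD5 induction is measured as luciferase activity.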
A general note: In qHTS, concentration-response curves come from the screen itself.

Test [3] in a line: qHTS assay for small molecule agonists of the p53 signaling pathway - cell viability (AID 651633; calls by dose curve; further: nearly all actives have a fitted effect of over 30% in size; further: potency means the concentration at half of the fitted maximal effect). A digest of the protocol:
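p53RE-bla cells were treated with compound for 16 hours at 37 C. Cytotoxicity was then measured as CellTiter-Glo luminescence after 30 min at room temperature.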

Test [4] is described as follows: qHTS assay for small molecule disruptors of the mitochondrial membrane potential - cell viability (AID 720634; calls by dose curve;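 further: human HepG2 liver cancer cells; series mostly up to about 83 µM; nearly all actives have a fitted effect of over 20% in size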). The method in brief: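 Viability of HepG2 cells is scored from ATP content by luminescence; cells are exposed to compound for 1 hr at 37 C and 5% CO2, then dosed with m-MPI dye before the CellTiter-Glo reagent.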
Test [5] can be described thus: qHTS assay for small molecule disruptors of the mitochondrial membrane potential (AID 720635). Further: potency means the concentration at half of the fitted maximal effect. The method in brief: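 HepG2 cells exposed to compound 1 hr at 37C, then Mito-MPS dye 30 min. Ratio read of aggregate (540/590 nm) versus monomer (490/535 nm) fluorescence.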
Test [6] is described as follows: qHTS assay to test for compound auto fluorescence at 590 nm (red) in HepG2 cells (AID 720674). A digest of the protocol: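 Fluorescence at 590 nm emission following 540 nm excitation was recorded from HepG2 wells one hour after compound transfer, with DMSO-only wells as vehicle and Rose Bengal sodium equivalency as the scale.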
Test [7] is described as follows: qHTS assay to test for compound auto fluorescence at 535 nm (green) in HepG2 cells (AID 720675).
Test [8] in a line: qHTS assay to test for compound auto fluorescence at 590 nm (red) in HEK293 cells (AID 720679). A digest of the protocol: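 HEK293 cells (2,000/well, 10% dialyzed FBS) attached 4-5 hr, then dosed with compound or DMSO and incubated overnight at 37C, 5% CO2. Red fluorescence read at 540/590 nm, Rose Bengal sodium as reference fluorophore.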
The nature of test [9]: qHTS assay to test for compound auto fluorescence at 535 nm (green) in HEK293 cells (AID 720680).
Test [10] can be described thus: qHTS assay to test for compound auto fluorescence at 460 nm (blue) in HEK293 cell free culture (AID 720681). A digest of the protocol: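 Compounds were added to cell-free DMEM with 10% FBS and fluorescence read directly. The blue channel used 405 nm excitation and 460 nm emission, with triamterene as the reference fluorophore.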
Test [11] can be described thus: qHTS assay to test for compound auto fluorescence at 535 nm (green) in HEK293 cell free culture (AID 720682). The method in brief: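 Green-channel intensity (Ex/Em 485/535 nm) was recorded from compound-treated wells containing only DMEM with 10% FBS. Fluorescein provided the equivalency standard.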
A short description of test [12]: qHTS assay to test for compound auto fluorescence at 590 nm (red) in HEK293 cell free culture (AID 720683). The method in brief: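 Cell-free wells of DMEM with 10% FBS received compound, and intrinsic fluorescence was read at excitation/emission 540/590 nm. Values expressed as equivalence to Rose Bengal sodium.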
A short description of test [13]: qHTS assay to test for compound auto fluorescence at 590 nm (red) in HepG2 cell free culture (AID 720684). A digest of the protocol:
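Auto fluorescence equivalency versus Rose Bengal sodium, red channel Ex/Em 540/590 nm; compounds in cell-free MEM/10% FBS; DMSO vehicle control.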

Test [14] in a line: qHTS assay to test for compound auto fluorescence at 460 nm (blue) in HepG2 cell free culture (AID 720685). A digest of the protocol:
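Cell-free plates of MEM plus 10% FBS received 23 nL compound or DMSO vehicle; blue-channel (405/460 nm) intensity scored against triamterene as reference fluorophore.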

Test [15] in a line: qHTS assay to test for compound auto fluorescence at 535 nm (green) in HepG2 cell free culture (AID 720686).
A short description of test [16]: qHTS assay to test for compound auto fluorescence at 460 nm (blue) in HepG2 cells (AID 720687). The method in brief:
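HepG2 cells in MEM with 10% FBS, attached overnight at 37 C, were exposed to compound or DMSO for 1 hr at 37 C, 5% CO2. Blue fluorescence was read at 405/460 nm, with triamterene as reference fluorophore.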

In test [17] the target is Glucocorticoid receptor (Homo sapiens) (UniProt P04150). Put plainly: qHTS assay to identify small molecule agonists of the glucocorticoid receptor (GR) signaling pathway (AID 720691; active means well fitted activation curve with a large enough effect in the signal ratio in the repeat runs, not every such curve was filed as active; the % refers to the signal ratio). A digest of the protocol:
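Compounds in DMSO, alongside positive controls, were added to GR-bla HeLa reporter cells and incubated 18 h at 37 C; GRE-driven beta-lactamase was detected by fluorescence after 2 h with FRET substrate at room temperature.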

Test [18] is described as follows: qHTS assay for small molecules that induce genotoxicity in human embryonic kidney cells expressing luciferase-tagged ATAD5 - cell viability (AID 651634; calls by dose curve; further: nearly all actives have a fitted effect of over 25% in size; further: potency means the concentration at half of the fitted maximal effect). The method in brief:
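Here HEK293T cells with the ATAD5 luciferase reporter are incubated with test compounds for 15.5 hr, and cytotoxicity is then gauged by measuring protease activity in live cells using fluorescence.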

Test [19] is described as follows: qHTS assay to test for compound auto fluorescence at 460 nm (blue) in HEK293 cells (AID 720678). A digest of the protocol: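 HEK293 cells (2,000/well, medium with 10% dialyzed FBS) attached 4-5 hr, then exposed to compound overnight at 37C, 5% CO2. Blue fluorescence read at 405/460 nm, with triamterene as reference fluorophore.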
For test [20], the target named is Glucocorticoid receptor (Homo sapiens) (UniProt P04150). Put plainly: qHTS assay to identify small molecule antagonists of the glucocorticoid receptor (GR) signaling pathway (AID 720692; active means well fitted inhibition curve with a large enough effect in the signal ratio in the repeat runs, not every such curve was filed as active; the % refers to the signal ratio; further: potency means the concentration at half of the fitted maximal effect). A digest of the protocol: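 In a 1536-well cell format, compounds were added 4 h after seeding GR-bla HeLa cells, together with dexamethasone at 5 nM final; reporter activity was measured by FRET-substrate fluorescence following 18 h at 37 C.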
Chain of Glucocorticoid receptor (Homo sapiens) (P04150 whole entry, looked up): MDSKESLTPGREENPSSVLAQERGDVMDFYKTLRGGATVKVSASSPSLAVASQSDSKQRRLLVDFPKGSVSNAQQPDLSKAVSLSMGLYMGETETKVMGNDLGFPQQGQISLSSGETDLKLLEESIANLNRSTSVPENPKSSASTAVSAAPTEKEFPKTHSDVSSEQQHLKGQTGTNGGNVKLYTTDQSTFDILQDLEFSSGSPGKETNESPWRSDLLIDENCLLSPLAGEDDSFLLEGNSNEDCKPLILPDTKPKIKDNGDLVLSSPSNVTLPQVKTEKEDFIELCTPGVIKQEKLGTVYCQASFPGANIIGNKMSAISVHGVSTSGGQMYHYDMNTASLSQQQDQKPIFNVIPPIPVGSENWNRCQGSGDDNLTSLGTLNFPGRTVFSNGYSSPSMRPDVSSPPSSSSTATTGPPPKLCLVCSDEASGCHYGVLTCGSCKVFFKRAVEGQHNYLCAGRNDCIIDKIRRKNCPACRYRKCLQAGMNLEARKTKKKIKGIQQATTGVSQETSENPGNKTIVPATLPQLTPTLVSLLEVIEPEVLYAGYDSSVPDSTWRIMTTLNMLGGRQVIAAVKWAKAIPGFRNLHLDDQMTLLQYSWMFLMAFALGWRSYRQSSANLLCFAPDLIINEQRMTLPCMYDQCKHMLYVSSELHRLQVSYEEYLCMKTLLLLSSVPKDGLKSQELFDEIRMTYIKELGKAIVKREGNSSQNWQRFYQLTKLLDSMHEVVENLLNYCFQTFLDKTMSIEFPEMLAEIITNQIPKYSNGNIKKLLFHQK

Where “and” joins values, the source holds several entries; their conditions need not be identical. Equal entries are not always repeated. Records with an inconclusive call do not appear. Calls of active or inactive are those of the source. Unless noted, the call rests on the fitted dose curve; in most records, active means well fitted curve in the direction sought with a large enough effect in the repeat runs; inconclusive means weak or mixed curves; inactive means no such curve, though single readings can be large; an effect the other way counts as inactive or inconclusive.

On to `COC(=O)[C@H]1[C@H]2C[C@@H]3c4[nH]c5cc(OC)ccc5c4CCN3C[C@H]2C[C@@H](OC(=O)c2cc(OC)c(OC)c(OC)c2)[C@@H]1OC`, for which the Potency result in test [1], in test [2], in [3], in test [4], in [7] and in test [9] was “inactive” in each case. Also, the Potency result in test [10], in test [11], in [14], in test [15], in [16] and in [17] was “inactive” in each case. The Potency in test [5] was 48.5 µM (active). For the same molecule, the call in [6], in test [8], in test [12] and in test [13] was inactive.
For the molecule `CC1COc2c(N3CCN(C)CC3)c(F)cc3c(=O)c(C(=O)O)cn1c23` (stereo unspecified), the Potency result in test [1], in test [3], in test [18], in test [7], in test [9] and in test [10] was “inactive” each time. Moreover, the Potency result in test [11], in [14], in test [15] and in test [16] was “inactive” throughout. The result in test [6], in test [12] and in [13] was inactive.
In the case of `Oc1c(Cl)cc(Cl)c(Cl)c1Cc1c(O)c(Cl)cc(Cl)c1Cl`, the Potency was 13.3 µM (active) and 9.66 µM (active) and 54.5 µM (active) in test [1]; 1.88 µM (active) and 68.4 µM (active) and 12.2 µM (active) in [3]; 841 nM (active) and 484 nM (active) and 344 nM (active) in test [5]. The Potency entry in test [2], in test [7], in [9], in [10], in [11] and in [14] was “inactive” each time. The Potency result in [15] and in test [16] was “inactive” throughout. Besides, the call in test [6], in test [8], in test [12] and in test [13] was inactive.
Turning to `C=CS(=O)(=O)O`, the Potency entry in test [1], in [3], in test [18], in [4], in test [7] and in [19] was “inactive” in each case. Besides, the Potency result in test [9], in test [10], in test [11], in test [15], in test [17] and in test [20] was “inactive” each time. The outcome in test [6], in [8], in test [12] and in test [13] was inactive.
On to `O=C(O)c1cn(-c2ccc(F)cc2)c2cc(N3CCNCC3)c(F)cc2c1=O`, for which the Potency entry in test [1], in test [3], in test [18], in [4], in test [7] and in test [19] was “inactive” in each case. The Potency result in test [9], in test [10], in test [11], in test [14], in [15] and in test [16] was “inactive” in each case. In addition, the Potency entry in test [17] and in [20] was “inactive” in each case. Moreover, the molecule was classed as inactive in [6], in test [8], in test [12] and in test [13].
Consider `O=C(OCc1ccccc1)c1ccc(O)cc1`, for which the Potency entry in [1], in [3], in test [18], in test [7], in [19] and in [9] was “inactive” in each case. Also, the Potency result in [10], in test [11], in [15], in test [17] and in test [20] was “inactive” throughout. Further, the Potency in test [5] was 13.3 µM (active) and 15.4 µM (active). The call in [6], in test [8], in test [12] and in test [13] was inactive.
`C=CC(=O)OCCCCCCOC(=O)C=C`: the Potency was 11 µM (active) in test [1]; 31 µM (active) in test [18]; 39.4 µM (active) and 43.6 µM (active) in test [20]. Also, the Potency result in [3], in test [4], in [5], in [7], in test [19] and in [9] was “inactive” each time. Further, the Potency entry in [10], in test [11], in [14], in [15] and in test [17] was “inactive” throughout. For the same molecule, the molecule was classed as inactive in test [6] and in test [12].
